Source: PubChem
PTHR1 ag – qHTS for PTHR1 Agonists: Primary Screen; Parathyroid hormone/parathyroid hormone-related peptide receptor (Homo sapiens), Q03431; HEK293 GP2 PTHR1 cells, GloSensor cAMP luminescence, 1 h; Potency, µM (titrated, usually from 115 µM), most hits filed as activators; actives 0.075% (n = 410,000); note: nearly all actives have a fitted effect of over 55% in size
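HEK-293-derived GP2 cells expressing PTHR1 and a GloSensor cAMP reporter, 3,000/well, plated overnight, given luciferin plus IBMX (each 0.5 mM as added) for 1 h at 37 °C, then compound for 1 h at 37 °C. Luminescence was read after 15 min at room temperature.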
GLP1R inv ag – qHTS of GLP-1 Receptor Inverse Agonists (Inhibition Mode) | HEK293 GLP-1R CRE-luciferase, luminescence, 24 h; GLP-1R form is constitutively active | Potency, µM (doses to about 38.3 µM), most hits filed as inhibitors | Glucagon-like peptide 1 receptor (Homo sapiens), P43220 | actives 1.6% (n = 410,000); note: nearly all actives have a fitted effect of over 55% in size
Target sequence (P43220 whole entry, looked up): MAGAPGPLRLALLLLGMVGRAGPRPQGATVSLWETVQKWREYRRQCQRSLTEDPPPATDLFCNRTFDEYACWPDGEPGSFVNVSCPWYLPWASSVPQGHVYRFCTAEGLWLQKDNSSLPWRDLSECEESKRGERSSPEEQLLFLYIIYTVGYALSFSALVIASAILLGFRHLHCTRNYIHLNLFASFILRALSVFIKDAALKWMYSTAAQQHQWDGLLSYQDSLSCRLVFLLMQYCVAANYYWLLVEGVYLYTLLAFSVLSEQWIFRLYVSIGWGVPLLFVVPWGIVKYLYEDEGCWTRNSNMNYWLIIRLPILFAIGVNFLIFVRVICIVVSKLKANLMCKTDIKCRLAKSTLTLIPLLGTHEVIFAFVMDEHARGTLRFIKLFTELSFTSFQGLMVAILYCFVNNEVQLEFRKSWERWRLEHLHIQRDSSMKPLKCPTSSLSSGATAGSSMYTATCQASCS
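HEK293 cells stably co-expressing a cAMP-responsive luciferase reporter and constitutively active GLP-1R were seeded, incubated 12 h, then exposed to compounds for 24 h at 37 C. Luminescence was read 12 min after detection reagent; inverse agonists lower signal.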
GLP1R ag – qHTS of GLP-1 Receptor Agonists; Glucagon-like peptide 1 receptor (Homo sapiens), P43220; HEK293 GLP-1R CRE-luciferase, luminescence, 4-6 h; cells express a hypersensitive GLP-1R form; Potency, µM (doses to about 45.6 µM), usual class: activators; actives 0.007% (n = 380,000)
RGS4 inhibitor – Inhibitors of Regulator of G Protein Signaling (RGS) 4: qHTS; Regulator of G-protein signaling 4 (Homo sapiens), P49798; Transcreener GDP fluorescence polarization, RGS4-accelerated GTP hydrolysis; Potency, µM (top dose mostly 114 µM), actives largely listed as inhibitors; actives 0.039% (n = 390,000); note: nearly all actives have a fitted effect of over 75% in size
Target sequence (P49798 whole entry, looked up): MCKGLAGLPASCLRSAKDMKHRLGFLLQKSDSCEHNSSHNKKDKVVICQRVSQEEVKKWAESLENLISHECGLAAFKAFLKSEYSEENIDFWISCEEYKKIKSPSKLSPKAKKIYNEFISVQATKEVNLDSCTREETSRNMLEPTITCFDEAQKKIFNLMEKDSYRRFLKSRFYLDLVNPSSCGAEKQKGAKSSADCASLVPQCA
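MLSMR compounds (23 nl, pin-transferred) preincubated 10 min at room temperature with a 500nM (2x) first reagent, then RGS4 at 900nM (2x) plus Transcreener GDP mix added; fluorescence polarization (620/688 nm) read before and after 90 min at 30 °C.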
GLP1R cytotox – qHTS of GLP-1 Receptor Inverse Agonists: Cytotox Screen | HEK293 cAMP-luciferase reporter cells, luminescence, 24 h | Potency, µM (titrated, usually from 38.3 µM), hits mostly inhibitors | actives 0.13% (n = 410,000) | AID 624418, 2012;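 note: loss of luciferase light is scored as toxicity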
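Seeding density was 200 cells/uL; after overnight-length (12 h) culture, 23 nL compounds went on for 24 h at 37 °C. Readout used a luciferase detection reagent, luminescence taken after 12 min at room temperature.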
Of the large screens only hits and unclear results are named; the others gave an inactive call; ! = not confirmed by another sample. This is a sample that favours compounds with a hit; in the whole collection about 1.7% have one here. Calls come from the whole dose curve; as a rule, active = well fitted curve in the direction sought with a large enough effect; inconclusive = small, poorly fitted or top-dose-only effect, or another doubt; inactive = no such curve, though single readings can be large; an effect the other way counts as inactive or inconclusive.

CCOc1ccccc1N=C1SC(CC(=O)Nc2ccc(OC)cc2OC)C(=O)N1CCC1=CCCCC1 (stereo not given)	GLP1R inv ag 2.8µM
Cc1cc(C)c2ccc(N)nc2c1O	GLP1R inv ag 13µM, GLP1R cytotox inconclusive
CCOc1ccccc1N(CC)C(=O)c1cc2c(=O)n(CC)c3ccccc3c2s1	GLP1R inv ag 10µM, GLP1R cytotox inconclusive
O=C(NCc1ccccc1)C(=O)Nc1cccc(C(=O)O)c1	GLP1R inv ag 4.5µM
COc1cccc(CC(=O)NC2CCCN(Cc3ccc(Cl)cc3)C2)c1 (stereo not given)	GLP1R inv ag inconclusive
COc1cccc(COC(=O)c2ccc(-c3nnn(Cc4ccccc4)n3)cc2)c1	none (no result: GLP1R ag)
CCCc1nc2ccccc2n1CCc1ccccc1	GLP1R inv ag 10µM
O=C(Cc1c[nH]c2ccccc12)N1CCN(S(=O)(=O)c2ccc(F)cc2)CC1	none (no result: RGS4 inhibitor)
CCN(CC)CCN1C(=O)c2ccccc2NC1c1ccc(Br)cc1 (stereo not given)	GLP1R inv ag 10µM
CCOC(=O)C1Nc2ccccc2C2c3ccccc3CC12 (stereo not given)	none
Cc1ccc2nc(-c3ccc(NC(=O)C(F)(F)F)cc3)sc2c1	GLP1R inv ag inconclusive
Clc1ccc(CSc2nnc(-c3ccc4c(c3)OCO4)o2)cc1	none
CCOC(=O)C1CCCN(C(=O)Cc2c(C(=O)O)[nH]c3ccccc23)C1 (stereo not given)	none
O=C(Nc1cccc(Cl)c1)OCCOC(=O)Nc1cccc(Cl)c1	GLP1R inv ag 10µM, GLP1R cytotox inconclusive
CN(CCC#N)c1ccc(C=C(C#N)c2ccc(Br)cc2)cc1	GLP1R inv ag 10µM, GLP1R cytotox inconclusive (no result: RGS4 inhibitor)
O=C(c1ccco1)N1CCN(S(=O)(=O)c2ccc(C3CCCCC3)cc2)CC1	none
O=c1cc2c(nn1Cc1ccc(Cl)cc1Cl)-c1ccccc1CC2	GLP1R inv ag inconclusive
COc1ccc(N(C)S(=O)(=O)c2ccc3c(c2)NC(=O)CC(=O)N3)c(OC)c1	PTHR1 ag inconclusive
CCOC(=O)C1Nc2c(F)cc(C)cc2C2c3ccccc3CC12 (stereo not given)	GLP1R inv ag 10µM
CC(C)c1cc(-c2cc(C(=O)NCc3ccccc3)on2)nc(NCC2CC2)n1	GLP1R inv ag 13µM
Cc1cc(C)nc(/N=C(\N)N(Cc2ccccc2)Cc2ccccc2)n1	GLP1R inv ag inconclusive, GLP1R cytotox inconclusive
COC(=O)c1cccc(NC(=O)/C=C/c2ccc3c(c2)OCO3)c1	GLP1R inv ag 3.55µM
CCOc1ccc(NC(=O)CCSc2nc3c(c(CC)c2C#N)C(=O)CC(C)(C)C3)cc1	GLP1R inv ag inconclusive
Cc1ccc(OCC(=O)OCc2cc(=O)n3nc(C4CCCCC4)sc3n2)cc1	none (no result: GLP1R ag)
O=C(NC1CCN(C(=S)Nc2ccc(F)cc2)CC1)C1CCCCC1	none
O=C(NCCCCc1ccccc1)c1cccc(NC(=O)C2CCCCC2)c1	GLP1R inv ag 11µM
CN=c1nc(-c2ccccc2)n(-c2ccccc2)s1	RGS4 inhibitor 3.8µM
CCOc1cc(N2CCOCC2)c(OCC)cc1NC(=O)CSc1ccccc1C(=O)O	none
O=c1[nH]c(=O)c2nc(-c3ccc(Cl)cc3)cnc2[nH]1	PTHR1 ag 14.1µM
O=C1SC(SCc2ccccc2)=N/C1=C\c1ccco1	PTHR1 ag 0.32µM, RGS4 inhibitor inconclusive
CCCc1cc(C(=O)N(C2CCCCC2)C2CCCCC2)no1	GLP1R inv ag 8.9µM
CC1(C)N=C(SCc2ccc(Cl)cc2)c2ccccc2N1	GLP1R inv ag inconclusive (no result: GLP1R ag)
CN(C)c1ccc(NC(=O)CSC2=Nc3ccccc3C3=NC(CCC(=O)NCc4cccs4)C(=O)N23)cc1 (stereo not given)	GLP1R inv ag 5.62µM (no result: GLP1R ag)
O=C1c2ccccc2C(c2nnnn2Cc2ccccc2)N1CCc1ccccc1F (stereo not given)	none (no result: RGS4 inhibitor)
Cc1ccc(S(=O)(=O)Nc2ccc(NC(=O)Nc3ccc(F)cc3F)cc2)cc1	GLP1R inv ag 5.6µM
Cc1ccc(S(=O)(=O)N(C)CC(=O)OCC(=O)NCCN2C(=O)CSC2=O)cc1	none
Cn1c(=O)c(NC2CCCCC2)c2c3c(cccc31)C(=O)c1ccccc1-2	GLP1R inv ag 10µM
CC(=O)Nc1ccc(NC(=O)/C=C/c2ccc3c(c2)OCO3)cc1	none
CC(C)CNC(=S)N1CCC(Cc2ccccc2)CC1	GLP1R inv ag 3.2µM, GLP1R cytotox inconclusive
Cc1ccc(N2C(=O)CC(N(CCc3ccccc3)C(=S)Nc3ccc(N(C)C)cc3)C2=O)cc1 (stereo not given)	GLP1R inv ag 4µM
CCOc1cc(CNCCSc2nnnn2C)cc(Br)c1OCc1ccccc1	GLP1R inv ag 5.6µM
Cc1cccc(/C=N/NC(=O)c2ccccc2OCc2cccc(Br)c2)n1	GLP1R inv ag 11µM, GLP1R cytotox inconclusive
COc1ccccc1-c1oc2ccccc2c1C#CCO	none
COc1cc(CNC2CCCCCCC2)cc(Cl)c1OCC(N)=O	none
O=C(Cc1ccccc1)N/N=C/c1ccc2cccc(O)c2n1	GLP1R inv ag inconclusive, GLP1R cytotox 5.6µM
CC(C)CC(=O)C(=O)O	none
CCCCCCCCN1C(=O)[C@H](CC(=O)NCC23CC4CC(CC(C4)C2)C3)C[C@@]2(C(=O)OCC)CCCC=C12	none (no result: RGS4 inhibitor)
Cc1ccc(CSC2=NC(C)(C)Nc3ccccc32)c(C)c1	GLP1R inv ag 10µM (no result: GLP1R ag)
O=[N+]([O-])c1cccnc1N1CCC(c2cc(-c3ccc(Cl)cc3Cl)n[nH]2)CC1	GLP1R inv ag 5.01µM
COc1cc(CNC2CCCC2)cc(Cl)c1OCc1ccc(F)cc1	GLP1R inv ag 4.5µM, GLP1R cytotox inconclusive
Cc1ccc(O)c(N=NC2=C(O)CC(C)(C)CC2=O)c1	GLP1R inv ag inconclusive, GLP1R cytotox 13µM
CSc1ccc(CCNC(=O)c2c(C)oc3ncn(C)c(=O)c23)cc1	none (no result: GLP1R ag)
Cc1ccc(CN(C)C(=O)c2ccccc2Sc2ccccc2C#N)cc1	GLP1R inv ag 10µM
C=CCn1c(SCC(=O)Nc2c(C)n(C)n(-c3ccccc3)c2=O)nc2sc(C)c(-c3ccccc3)c2c1=O	GLP1R inv ag 3.2µM
CCc1ccccc1NC(=O)Nc1ccc2c(c1)N(CC)C(=O)c1ccccc1S2	GLP1R inv ag 5µM (no result: GLP1R ag)
CCCCN(CCCC)/C(N)=N/c1nc(C)cc(C)n1	GLP1R inv ag 4µM, GLP1R cytotox inconclusive
